Where “and” joins values, the source holds several entries; their conditions need not be identical. Identical values can stand only once. Results filed as inconclusive are left out. Entries that show only a call come without a potency. Calls of active or inactive are those of the source. Unless noted, the call rests on the fitted dose curve.
Tests used:
[1] = molecular target: Estrogen receptor (Homo sapiens) (UniProt P03372); experiment: qHTS assay for small molecule agonists of estrogen receptor alpha signaling (AID 588514); further: nearly all actives have a fitted effect of over 70% in size
Chain of Estrogen receptor (Homo sapiens) (P03372 whole entry, looked up): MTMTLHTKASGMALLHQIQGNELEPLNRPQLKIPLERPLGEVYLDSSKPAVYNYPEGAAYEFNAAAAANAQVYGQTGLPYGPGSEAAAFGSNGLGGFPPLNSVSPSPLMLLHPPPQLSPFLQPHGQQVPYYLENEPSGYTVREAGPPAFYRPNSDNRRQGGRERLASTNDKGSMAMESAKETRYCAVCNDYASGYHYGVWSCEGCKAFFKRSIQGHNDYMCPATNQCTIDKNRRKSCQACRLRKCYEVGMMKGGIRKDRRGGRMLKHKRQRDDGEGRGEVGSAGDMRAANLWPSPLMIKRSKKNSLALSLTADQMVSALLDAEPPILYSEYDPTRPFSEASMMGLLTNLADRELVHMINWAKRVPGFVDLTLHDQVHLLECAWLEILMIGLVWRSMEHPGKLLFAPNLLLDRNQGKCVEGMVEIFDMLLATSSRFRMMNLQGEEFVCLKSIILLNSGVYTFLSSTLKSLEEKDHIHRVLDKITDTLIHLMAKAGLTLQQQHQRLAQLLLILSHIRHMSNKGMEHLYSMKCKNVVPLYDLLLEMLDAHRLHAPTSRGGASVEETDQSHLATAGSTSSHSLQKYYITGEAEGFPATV
Outline: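 Cells were plated at 5000/well, incubated 4 hrs at 37 C, dosed with compound titration series, incubated 18 hrs at 37 C, loaded with CCF4 dye for 2 hrs at RT, then fluorescence was read.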

[2] = molecular target: Androgen receptor (Homo sapiens) (UniProt P10275); experiment: qHTS assay for small molecule agonists of androgen receptor signaling (AID 588515; active means well fitted curve in the direction sought with a large enough effect in the signal ratio, with a control signal flat; the % refers to the signal ratio); conditions: AR-UAS-bla HEK293, beta-lactamase ratio, agonist 16 h; stronger effect = higher value
Chain of Androgen receptor (Homo sapiens) (P10275 whole entry, looked up): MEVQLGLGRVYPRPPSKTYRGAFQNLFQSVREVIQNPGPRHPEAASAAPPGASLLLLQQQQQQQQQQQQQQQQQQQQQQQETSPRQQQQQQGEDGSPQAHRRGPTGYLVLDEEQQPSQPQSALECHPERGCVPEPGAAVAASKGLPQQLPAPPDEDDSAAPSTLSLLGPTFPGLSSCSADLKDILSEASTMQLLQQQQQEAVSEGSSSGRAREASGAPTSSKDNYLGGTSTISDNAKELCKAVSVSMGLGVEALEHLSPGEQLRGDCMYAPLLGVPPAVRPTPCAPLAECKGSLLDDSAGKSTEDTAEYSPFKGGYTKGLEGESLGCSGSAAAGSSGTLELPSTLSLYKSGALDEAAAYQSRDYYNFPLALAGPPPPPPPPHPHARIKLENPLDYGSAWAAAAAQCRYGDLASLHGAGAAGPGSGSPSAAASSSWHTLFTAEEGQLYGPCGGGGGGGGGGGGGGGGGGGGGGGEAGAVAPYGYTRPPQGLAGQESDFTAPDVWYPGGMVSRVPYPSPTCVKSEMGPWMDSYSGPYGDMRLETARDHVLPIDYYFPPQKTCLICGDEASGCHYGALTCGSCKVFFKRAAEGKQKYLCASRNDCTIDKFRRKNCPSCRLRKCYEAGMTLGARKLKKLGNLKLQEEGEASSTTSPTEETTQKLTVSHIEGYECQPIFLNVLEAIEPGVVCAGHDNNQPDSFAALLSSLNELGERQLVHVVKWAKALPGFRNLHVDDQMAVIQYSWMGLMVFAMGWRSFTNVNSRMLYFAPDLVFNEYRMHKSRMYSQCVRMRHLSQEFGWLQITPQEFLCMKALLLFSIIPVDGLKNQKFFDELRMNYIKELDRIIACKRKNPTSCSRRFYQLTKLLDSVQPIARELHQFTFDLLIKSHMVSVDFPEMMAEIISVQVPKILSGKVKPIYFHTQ
Outline: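 EC50 and efficacy came from Hill fits of titrations (up to 92 uM) normalized to 30 nM R1881 as 100% and DMSO as 0%. Compound exposure was 16 h at 37 C on AR-UAS-bla HEK293 cells, with a 405/460/530 nm CCF4 fluorescence read.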

[3] = molecular target: Androgen receptor (Homo sapiens) (UniProt P10275); experiment: qHTS assay for small molecule antagonists of androgen receptor signaling (AID 588516; active means well fitted curve in the direction sought with a large enough effect in the signal ratio, with a control signal flat, not every such curve was filed as active; the % refers to the signal ratio)
Outline: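 HEK293 AR-UAS-bla cells, 10% dialyzed FBS medium; cpd titration + R1881 10 nM final, 16 h 37 C; CCF4 2 h RT; FRET ratio; IC50/efficacy via Hill fit.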

[4] = molecular target: Bile acid receptor (Homo sapiens) (UniProt Q96RI1); experiment: qHTS assay for small molecule antagonists of farnesoid X receptor signaling (AID 588526)
Chain of Bile acid receptor (Homo sapiens) (Q96RI1 whole entry, looked up): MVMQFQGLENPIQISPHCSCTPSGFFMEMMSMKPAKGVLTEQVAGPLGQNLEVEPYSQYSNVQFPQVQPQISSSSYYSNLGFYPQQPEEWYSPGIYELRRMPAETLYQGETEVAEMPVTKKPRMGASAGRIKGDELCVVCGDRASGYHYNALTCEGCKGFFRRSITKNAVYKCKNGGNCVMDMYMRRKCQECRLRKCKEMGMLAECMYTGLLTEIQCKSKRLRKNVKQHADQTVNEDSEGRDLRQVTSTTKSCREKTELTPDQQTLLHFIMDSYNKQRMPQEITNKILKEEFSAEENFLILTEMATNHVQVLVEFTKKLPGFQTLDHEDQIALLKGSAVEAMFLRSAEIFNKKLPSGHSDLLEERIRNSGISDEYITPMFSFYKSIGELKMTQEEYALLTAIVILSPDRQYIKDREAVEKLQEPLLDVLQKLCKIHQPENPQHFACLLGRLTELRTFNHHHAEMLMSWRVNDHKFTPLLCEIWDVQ
Outline: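 Antagonist mode: titrated compounds tested against chenodeoxycholic acid stimulation (normalized to 50 uM CDCA and DMSO) in GeneBLAzer HEK293T cells for 16 h. Beta-lactamase read by CCF4 fluorescence; IC50 from Hill fits.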

[5] = molecular target: Bile acid receptor (Homo sapiens) (UniProt Q96RI1); experiment: qHTS assay for small molecule agonists of farnesoid X receptor signaling (AID 588527); conditions: HEK293T FXR-UAS-bla, beta-lactamase ratio, 16 h; stronger effect = higher value; further: series mostly up to about 77 µM
Outline: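 FXR-UAS-bla HEK293T cells (10% dialyzed FBS) preincubated 5-7 h at 37 C, then compounds at up to 92 uM for 16 h at 37 C. CCF4 beta-lactamase read-out after 2 h RT. Normalized to chenodeoxycholic acid (100 uM) and DMSO; Hill fit gave EC50 and efficacy.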

[6] = molecular target: Glucocorticoid receptor (Homo sapiens) (UniProt P04150); experiment: qHTS assay for small molecule agonists of glucocorticoid receptor signaling (AID 588532; active means well fitted curve in the direction sought with a large enough effect in the signal ratio, with a control signal flat; the % refers to the signal ratio); conditions: HeLa MMTV-bla, beta-lactamase ratio, agonist, 18 h; stronger effect = higher value; percent of dexamethasone control, DMSO zero
Outline: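 Cells were plated and rested 3-5 h at 37 C, compounds were added in titration and incubated 18 h, then CCF4 substrate was loaded for 2 h at RT before reading blue/green fluorescence. EC50 came from Hill-equation fitting.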

[7] = molecular target: Glucocorticoid receptor (Homo sapiens) (UniProt P04150); experiment: qHTS assay for small molecule antagonists of glucocorticoid receptor signaling (AID 588533; active means well fitted inhibition curve with a large enough effect in the signal ratio, with a control signal flat, not every such curve was filed as active; the % refers to the signal ratio)
Outline: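 Antagonist-mode qHTS: compound titrations added to GRE-bla HeLa cells, then dexamethasone 2 nM final; 18 h, 37 C. CCF4 FRET fluorescence normalized to dexamethasone and DMSO; IC50 from Hill fit.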

[8] = molecular target: Peroxisome proliferator-activated receptor delta (Homo sapiens) (UniProt Q03181); experiment: qHTS assay for small molecule agonists of peroxisome proliferator-activated receptor delta signaling (AID 588534)
Chain of Peroxisome proliferator-activated receptor delta (Homo sapiens) (Q03181 whole entry, looked up): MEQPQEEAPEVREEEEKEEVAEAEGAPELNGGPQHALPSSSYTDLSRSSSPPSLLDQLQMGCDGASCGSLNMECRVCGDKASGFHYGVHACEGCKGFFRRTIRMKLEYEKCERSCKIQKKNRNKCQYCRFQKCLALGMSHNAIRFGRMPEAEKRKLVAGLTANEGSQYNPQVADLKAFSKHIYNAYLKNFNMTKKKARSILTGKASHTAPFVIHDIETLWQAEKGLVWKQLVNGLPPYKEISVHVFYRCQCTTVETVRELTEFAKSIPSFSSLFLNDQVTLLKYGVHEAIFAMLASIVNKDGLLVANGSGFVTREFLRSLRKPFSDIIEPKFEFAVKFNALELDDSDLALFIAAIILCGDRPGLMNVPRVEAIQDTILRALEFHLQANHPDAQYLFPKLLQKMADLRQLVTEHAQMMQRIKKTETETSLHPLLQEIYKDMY
Outline: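 Fluorescence from CCF4 substrate cleavage by beta-lactamase reporter, read 2 hrs at RT, measured agonist activity. Compounds were tested with 18 hrs exposure at 37 C. Concentration-response data fitted to Hill equation.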

[9] = qHTS assay for small molecule antagonists of peroxisome proliferator-activated receptor delta signaling (AID 588535; active means well fitted inhibition curve with a large enough effect in the signal ratio, with a control signal flat, not every such curve was filed as active; the % refers to the signal ratio;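 on max response: cells co-treated with a PPAR-delta agonist as stimulator during compound exposure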); conditions: HEK293T PPARd-UAS-bla, beta-lactamase FRET ratio, 18 h; 460 nm channel
Outline: (§1)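 Antagonist-mode beta-lactamase reporter (GeneBLAzer PPAR-delta-UAS-bla) in HEK293T cells, 2% charcoal/dextran FBS, 4000 cells/well. Compound titrations, 18 h at 37 C; CCF4 ratio read, IC50 and efficacy from Hill fits.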

[10] = molecular target: Peroxisome proliferator-activated receptor delta (Homo sapiens) (UniProt Q03181); experiment: as above
Outline: as §1

[11] = molecular target: Peroxisome proliferator-activated receptor gamma (Homo sapiens) (UniProt P37231); experiment: qHTS assay for small molecule antagonists of peroxisome proliferator-activated receptor gamma signaling (AID 588537; active means well fitted inhibition curve with a large enough effect in the signal ratio, with a control signal flat, not every such curve was filed as active; the % refers to the signal ratio; further: potency means the concentration at half of the fitted maximal effect)
Chain of Peroxisome proliferator-activated receptor gamma (Homo sapiens) (P37231 whole entry, looked up): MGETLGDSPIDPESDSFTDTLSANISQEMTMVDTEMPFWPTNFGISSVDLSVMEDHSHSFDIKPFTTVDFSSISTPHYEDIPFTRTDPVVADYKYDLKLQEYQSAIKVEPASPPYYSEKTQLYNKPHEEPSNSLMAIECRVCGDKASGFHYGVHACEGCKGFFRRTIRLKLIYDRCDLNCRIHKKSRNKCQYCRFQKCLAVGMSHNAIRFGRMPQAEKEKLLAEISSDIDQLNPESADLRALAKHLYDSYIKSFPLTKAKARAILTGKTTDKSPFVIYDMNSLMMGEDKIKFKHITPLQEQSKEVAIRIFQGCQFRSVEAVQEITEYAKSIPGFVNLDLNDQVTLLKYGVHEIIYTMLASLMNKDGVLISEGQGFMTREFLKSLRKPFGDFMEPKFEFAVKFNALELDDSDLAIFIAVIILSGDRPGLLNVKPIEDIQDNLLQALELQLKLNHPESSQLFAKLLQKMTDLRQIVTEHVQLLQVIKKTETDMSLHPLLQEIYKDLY
Outline: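 PPARγ-UAS-bla HEK293 cells (3000/well) in 1% charcoal/dextran-stripped FBS are treated with compound, then stimulated with 50 nM rosiglitazone for 16 h at 37 °C. Read-out is CCF4 β-lactamase fluorescence after 2 h at RT. IC50 comes from Hill fits normalised to rosiglitazone and DMSO.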

[12] = molecular target: Vitamin D3 receptor (Homo sapiens) (UniProt P11473); experiment: qHTS assay for small molecule antagonists of vitamin D receptor signaling (AID 588541);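 further: receptor activated by calcitriol during compound treatment; series mostly up to about 77 µM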
Chain of Vitamin D3 receptor (Homo sapiens) (P11473 whole entry, looked up): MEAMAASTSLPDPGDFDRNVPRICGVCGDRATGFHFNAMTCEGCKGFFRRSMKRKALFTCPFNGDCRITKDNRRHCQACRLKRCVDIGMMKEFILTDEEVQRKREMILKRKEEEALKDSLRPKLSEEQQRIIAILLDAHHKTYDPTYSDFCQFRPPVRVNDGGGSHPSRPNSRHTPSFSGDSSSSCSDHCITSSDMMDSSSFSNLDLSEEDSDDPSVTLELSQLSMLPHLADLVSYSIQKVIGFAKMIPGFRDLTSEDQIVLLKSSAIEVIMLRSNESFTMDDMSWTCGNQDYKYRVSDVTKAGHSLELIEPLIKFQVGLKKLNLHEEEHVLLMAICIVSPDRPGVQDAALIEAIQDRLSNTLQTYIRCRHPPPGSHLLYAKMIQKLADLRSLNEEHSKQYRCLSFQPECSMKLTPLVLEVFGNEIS
Outline: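 VDR-UAS-bla HEK293T cells in 2% charcoal-stripped FBS were stimulated with 1-alpha,25-dihydroxyvitamin D3 (3 nM final) plus compound for 16 h at 37 C. The beta-lactamase CCF4 readout was normalized to 50 nM agonist and DMSO, and Hill fits gave IC50.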

[13] = molecular target: Vitamin D3 receptor (Homo sapiens) (UniProt P11473); experiment: qHTS assay for small molecule agonists of vitamin D receptor signaling (AID 588543)
Outline: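 β-lactamase reporter, VDR-UAS-bla HEK293T, agonist mode. Cells plated 5 h at 37 °C, compound titration 16 h at 37 °C, CCF4 dye 2 h RT, ratio 460/530 nm. Hill fit → EC50, efficacy vs 50 nM 1α,25-(OH)2D3.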

[14] = molecular target: Thyroid hormone receptor beta (Homo sapiens) (UniProt P10828); experiment: qHTS assay for small molecule agonists of thyroid hormone receptor beta signaling (AID 588545)
Chain of Thyroid hormone receptor beta (Homo sapiens) (P10828 whole entry, looked up): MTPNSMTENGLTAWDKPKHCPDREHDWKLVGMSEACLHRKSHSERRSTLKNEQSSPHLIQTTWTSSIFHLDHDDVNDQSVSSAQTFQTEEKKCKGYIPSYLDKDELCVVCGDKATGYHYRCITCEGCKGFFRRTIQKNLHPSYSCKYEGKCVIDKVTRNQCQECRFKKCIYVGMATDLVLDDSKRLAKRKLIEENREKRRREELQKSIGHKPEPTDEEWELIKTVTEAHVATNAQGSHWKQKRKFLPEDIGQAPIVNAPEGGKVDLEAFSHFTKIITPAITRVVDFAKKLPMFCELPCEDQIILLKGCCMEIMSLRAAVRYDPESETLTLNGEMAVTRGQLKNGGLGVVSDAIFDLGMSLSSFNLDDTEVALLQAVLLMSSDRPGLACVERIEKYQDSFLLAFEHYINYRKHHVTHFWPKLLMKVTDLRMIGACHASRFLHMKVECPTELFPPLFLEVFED
Outline: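 Agonist-mode beta-lactamase reporter assay, HEK 293 cells, 2% charcoal/dextran FBS; cells plated 4 hrs, compound 18 hrs at 37 C, CCF4 2 hrs RT. Normalized to 10 nM T3 (100%) and DMSO (0%); Hill fit gives EC50, efficacy.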

[15] = qHTS assay for small molecule antagonists of retinoid X receptor alpha signaling (AID 588546); conditions: HEK293T RXRa-UAS-bla, beta-lactamase ratio, antagonist mode; measured here: W530 green channel, cytotoxicity proxy;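 further: cells stimulated with 9-cis-retinoic acid as agonist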
Outline: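 Beta-lactamase reporter inhibition, read as CCF4 fluorescence ratio (ex 405, em 460/530 nm) after 2 h at RT. HEK293T UAS-bla cells, 2500/well, were stimulated with 9-cis-RA at 500 or 100 nM final alongside test compound for 18 h at 37 C.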

[16] = molecular target: Estrogen receptor (Homo sapiens) (UniProt P03372); experiment: qHTS assay for small molecule antagonists of estrogen receptor alpha signaling (AID 588513; active means well fitted curve in the direction sought with a large enough effect in the signal ratio, with a control signal flat, not every such curve was filed as active; the % refers to the signal ratio)
Outline: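 Beta-lactamase reporter, antagonist mode, HEK 293 GripTite cells; 0.5nM E2 stimulus, 18 h, 37 C; CCF4 dye 2 h RT; fluorescence. IC50 and efficacy from Hill fits, normalized to E2 and DMSO.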

[17] = qHTS assay for small molecule agonists of retinoid X receptor alpha signaling (AID 588544); conditions: HEK293T RXRa-UAS-bla, beta-lactamase reporter, 18 h; 530 nm emission
[18] = molecular target: Retinoic acid receptor RXR-alpha (Homo sapiens) (UniProt P19793); experiment: as above
Chain of Retinoic acid receptor RXR-alpha (Homo sapiens) (P19793 whole entry, looked up): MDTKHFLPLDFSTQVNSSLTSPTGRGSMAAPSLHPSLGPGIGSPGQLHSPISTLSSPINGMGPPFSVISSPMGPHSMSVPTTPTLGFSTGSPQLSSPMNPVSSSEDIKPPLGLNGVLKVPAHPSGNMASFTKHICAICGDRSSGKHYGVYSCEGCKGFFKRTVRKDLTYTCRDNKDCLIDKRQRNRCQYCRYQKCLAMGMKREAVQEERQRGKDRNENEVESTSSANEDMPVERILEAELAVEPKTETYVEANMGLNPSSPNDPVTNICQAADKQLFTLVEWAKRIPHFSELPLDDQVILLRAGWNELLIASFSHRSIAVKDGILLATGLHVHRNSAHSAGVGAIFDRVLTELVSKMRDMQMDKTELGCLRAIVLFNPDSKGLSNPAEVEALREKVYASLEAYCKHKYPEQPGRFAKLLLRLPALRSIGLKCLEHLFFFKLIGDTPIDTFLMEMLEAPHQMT

[19] = molecular target: Peroxisome proliferator-activated receptor gamma (Homo sapiens) (UniProt P37231); experiment: qHTS assay for small molecule agonists of peroxisome proliferator-activated receptor gamma signaling (AID 588536; active means well fitted curve in the direction sought with a large enough effect in the signal ratio, with a control signal flat, not every such curve was filed as active; the % refers to the signal ratio)
Outline: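 GeneBLAzer PPAR-gamma-UAS-bla HEK293 cells in 1% charcoal/dextran-treated FBS medium were treated 16 h at 37 C with compounds. Beta-lactamase activity was read by CCF4 ratio (460/530 nm). Response was normalized to 2 uM rosiglitazone (100%) and DMSO, then Hill-fitted for EC50 and efficacy.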

SMILES	outcome [1]	activation [2]	Potency [3]	outcome [4]	activation [5]	activation [6]	Potency [7]	outcome [8]	max response [9]	Potency [10]	Potency [11]	Potency [12]	outcome [13]	outcome [14]	max response [15]	Potency [16]	max response [17]	Potency [18]	outcome [19]
CCO/N=C(\CC)C1=C(O)CC(c2c(C)cc(C)cc2C)CC1=O (configuration not stated)	inactive	-1.77% (inactive)	inactive	inactive	1.57% (inactive)	-3.56% (inactive)	inactive	inactive	11.4%	inactive	inactive	inactive	inactive	inactive	-8.17%	–	–	–	–
O=[N+]([O-])c1c2ccccc2cc2ccccc12	–	–	–	–	–	–	–	–	–	–	31.6 µM (active)	inactive	inactive	inactive	–	inactive	3.63%	inactive	–
O=S(=O)(O)C(F)(F)C(F)(F)C(F)(F)C(F)(F)F	–	–	–	–	–	0.888% (inactive)	inactive	inactive	48.3% and 16.2%	inactive	inactive	inactive	inactive	inactive	–	inactive	–	–	inactive
Nc1c(Cl)c(Cl)c(Cl)c(Cl)c1Cl	–	1.01% (inactive)	inactive	–	–	–	–	inactive	13.6%	inactive	inactive	inactive	inactive	–	-3.59%	–	-5.48%	inactive	inactive
Nc1ccc(N=Nc2ccccc2)cc1	–	–	–	inactive	-11.4% (inactive)	-2.94% (inactive)	inactive	inactive	4.67%	inactive	inactive	inactive	inactive	inactive	–	–	-10.7%	inactive	inactive
COc1nn(CSP(=S)(OC)OC)c(=O)s1	inactive	–	–	inactive	3.32% (inactive)	12.2% (inactive)	inactive	inactive	–	–	–	inactive	inactive	inactive	–	–	–	–	–
O=S(=O)(c1ccc(Cl)cc1)c1ccc(Cl)cc1	inactive	–	–	–	–	-2.41% (inactive) and 8.97% (inactive)	inactive	inactive	-8.84% and -18.1% and 9.46%	inactive	–	inactive	inactive	inactive	-9.45% and -15.5% and -9.97%	inactive	-4.56% and -1.98%	inactive	inactive

— PubChem BioAssay (NCATS)
